# Laboratory results taken from PubChem BioAssay.
# “And” between values parts separate entries of the source, which are not always exact repeats. Equal entries are not always repeated. Records with an inconclusive call do not appear. Some structures have more than one record in an assay (separate samples or runs), and their calls can disagree. The source made the active and inactive calls.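 How the source made its calls, unless noted: active means normalized viability below 100% at a tested concentration; inactive means the rest.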
# How the values were obtained:
# [1] = viability loss in pontine glioma line – cell-based, SU-DIPG-XVII, MIPE5.0, CellTiter-Glo, qHTS, dose response (AID 1347060; cut-off not given, nearly all actives have AC50 up to about 26 µM;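 further: cells exposed to compound for 48 hours before viability readout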); details: CellTiter-Glo ATP luminescence
# [2] = viability loss in pontine glioma line – cell-based, SU-DIPG-XIII, MIPE4.0, CellTiter-Glo, qHTS, dose response (AID 1347061; cut-off not given, nearly all actives have AC50 up to about 37 µM;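 further: cells exposed to compound for 48 hours before readout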); details: CellTiter-Glo ATP luminescence
# [3] = viability loss in pontine glioma line – cell-based, JHH-DIPG-1, MIPE4.0, CellTiter-Glo, qHTS, dose response (AID 1347062; cut-off not given, nearly all actives have AC50 up to about 27 µM;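 on AC50: cells exposed to compound for two days before readout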); details: JHH-DIPG-1 viability, CellTiter-Glo ATP luminescence
# [4] = viability loss in pontine glioma line – cell-based, SU-DIPG-IV, MIPE4.0, CellTiter-Glo, qHTS, dose response (AID 1347063; cut-off not given, nearly all actives have AC50 up to about 30 µM;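 further: compound exposure lasted 48 hours before the viability readout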); details: CellTiter-Glo ATP luminescence
# [5] = viability loss in pontine glioma line – cell-based, SU-DIPG-XXV, MIPE5.0, CellTiter-Glo, qHTS, dose response (AID 1347065; cut-off not given, nearly all actives have AC50 up to about 26 µM;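 further: cells exposed to compound for 48 hours before ATP readout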); details: CellTiter-Glo ATP luminescence
# [6] = growth inhibition of DIPG cells – cell-based, MIPE4.0 library, CellTiter-Glo luminescence, qHTS (AID 1347066; cut-off not given, nearly all actives have AC50 up to about 30 µM;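 further: cells exposed to compound for 48 hours before readout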); details: SU-DIPG-VI viability, CellTiter-Glo ATP luminescence
# [7] = JHH-DIPG-1 glioma cell viability, MIPE5.0 library, CellTiter-Glo luminescence, qHTS (AID 1347067; cut-off not given, nearly all actives have AC50 up to about 26 µM;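 further: cells exposed to compound for 48 hours before readout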); details: JHH-DIPG-1 glioma viability, CellTiter-Glo ATP luminescence
# [8] = growth inhibition of DIPG cells – cell-based, MIPE5.0 library, qHTS (AID 1347068; cut-off not given, nearly all actives have IC50 up to about 30 µM;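 on IC50: cells exposed to compound for 48 hours before viability readout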); details: SU-DIPG-XXV viability
# [9] = viability loss with induced miR-34 in A549 – imaging, A549 dox-inducible miR-34, nuclei and caspase counts, primary screen (AID 1347080;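 active means compounds whose cell count with miR-34 switched on is under 0.7 times the count with it off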); details: A549 miR-34 inducible, Hoechst nuclei count, 48 h
# [10] = MELAS cybrid and Rieske KO viability enhancers – cell-based, MELAS cybrids, Rieske KO mouse fibroblasts, CellTiter-Glo, primary screen (AID 1508586;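 active means mean z-score across replicates of 1.96 or higher in either the MELAS or the Rieske mutant cell line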;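 further: z relative to plate mean and SD of compound and empty wells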); details: low glucose
# [11] = drug combination growth inhibition, ovarian cancer – cell-based, oncology-focused library, rucaparib conditional, profiling panel (AID 1508598); details: patient-derived ovarian cancer cells, CellTiter-Glo viability, 144 h, stronger effect = lower value
# [12] = viability loss in pontine glioma line – cell-based, SU-DIPG-XIII, MIPE5.0, CellTiter-Glo, qHTS, dose response (AID 1347064; cut-off not given, nearly all actives have AC50 up to about 23 µM;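 further: cells exposed to compound for 48 hours before the viability read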); details: CellTiter-Glo ATP luminescence
# [13] = growth inhibition, single agent or in combination, cell-based, chromothripsis tumors, cisplatin or BGB combos (AID 1671449; in the data active means inhibition above about 80%;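 further: cells exposed for 96 hours; 0% = vehicle DMSO and 100% = killing by high DMSO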); details: LFS_MB_P medulloblastoma cells
# [14] = growth inhibition, single agent and combos, cell-based, chromothripsis tumors, cisplatin or BGB combos (AID 1671450; in the data active means inhibition above about 80%;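 further: cells exposed to compound for four days; 0% = vehicle DMSO and 100% = cell killing by high DMSO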); details: HDN33 neuroblastoma cells, stronger effect = higher value
# [15] = growth inhibition, single agents and combos, ICB984, cell-based, cisplatin or BGB combos, synergistic combos for chromothripsis tumors (AID 1671451; call rule not given here;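 further: cells exposed for 96 hours before readout; 0% = vehicle DMSO and 100% = killing by high DMSO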); details: ICB984 medulloblastoma cells, drug combinations, stronger effect = higher value
# [16] = growth inhibition, single agents and combos, HTB85, cell-based, BGB or cisplatin IC20 combos, synergistic combos for chromothripsis tumors (AID 1671453; in the data active means inhibition above about 80%;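 further: cells exposed for 96 hours before readout; 0% = vehicle DMSO and 100% = high DMSO killing control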); details: HTB85 osteosarcoma cells, drug combinations, stronger effect = higher value
# [17] = growth inhibition, MDA-MB-436, cell-based, BGB or cisplatin combos, synergistic combos for chromothripsis tumors (AID 1671458; call rule not given here;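 further: cells exposed for 96 hours; 0% = vehicle DMSO and 100% = killing by high DMSO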); details: MDA-MB-436 breast carcinoma growth inhibition, drug combinations, stronger effect = higher value
# [18] = BT084 cell growth, single and combined drugs, ICGC_MB145, cisplatin and BGB IC40 combos (AID 1671461; in the data active means inhibition above about 80%;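 further: cells exposed to drugs for 96 hours; 0% = vehicle DMSO and 100% = high DMSO full killing control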); details: BT084 medulloblastoma cells, drug combinations, stronger effect = higher value
# [19] = RCMB18 cell growth, single agent and combined, cisplatin and BGB IC40 combos (AID 1671462; in the data active means inhibition above about 80%;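 further: cells exposed to compound for four days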); details: RCMB18 medulloblastoma cells, stronger effect = higher value
# [20] = stronger effect = lower value, cell number ratio, induced over uninduced
# [21] = measured here: relative caspase fold change +Dox/-Dox
# [22] = measured here: total cells with miR-34 induction, stronger effect = lower value
# [23] = measured here: total cells without miR-34 induction
# [24] = MELAS cybrid survival, CellTiter-Glo 48 h, stronger effect = higher value
# [25] = Rieske KO mouse fibroblast survival, CellTiter-Glo 72 h
compound,measurement,setting,value
Cc1[nH]nc2ccc(-c3cncc(OC[C@@H](N)Cc4ccccc4)c3)cc12,AC50,[1],1660 nM (active)
same,AC50,[2],4690 nM (active)
same,AC50,[3],1180 nM (active)
same,AC50,[4],2640 nM (active)
same,AC50,[5],1480 nM (active)
same,AC50,[6],10500 nM (active)
same,AC50,[7],1480 nM (active)
same,IC50,[8],1660 nM (active)
C=C(c1ccc(C(=O)O)cc1)c1cc2c(cc1C)C(C)(C)CCC2(C)C,AC50,[1],23500 nM (active)
same,outcome,[2],inactive
same,outcome,[3],inactive
same,outcome,[4],inactive
same,AC50,[5],118 nM (active)
same,outcome,[6],inactive
same,outcome,[8],inactive
same,fold change,[9]; [20],0.951 (inactive) and 0.85 (inactive)
same,fold change,[9]; [21],1.39 and 1.44
same,cell count,[9]; [22],6410 and 6330
same,cell count,[9]; [23],6740 and 7440
same,z-score,[10]; [24],0.149 (inactive) and 0.79 (inactive)
same,z-score,[10]; [25],0.712 and -0.251
same,viability,"[11]; at 0.000305 µM, OCI-C5x cells, with rucaparib 10 µM, 100% = cells with rucaparib alone",115% (inactive)
same,viability,"[11]; at 0.000305 µM, OCI-C5x cells, without rucaparib",109% (inactive)
same,viability,"[11]; at 0.000305 µM, OCI-P5x cells, with rucaparib 20 µM, 100% = cells with rucaparib alone",90.9% (active)
same,viability,"[11]; at 0.000305 µM, OCI-P5x cells, without rucaparib",106% (inactive)
same,viability,"[11]; at 0.00122 µM, OCI-C5x cells, with rucaparib 10 µM, 100% = cells with rucaparib alone",116% (inactive)
same,viability,"[11]; at 0.00122 µM, OCI-C5x cells, without rucaparib",109% (inactive)
same,viability,"[11]; at 0.00122 µM, OCI-P5x cells, with rucaparib 20 µM, 100% = cells with rucaparib alone",96% (active)
same,viability,"[11]; at 0.00122 µM, OCI-P5x cells, without rucaparib",111% (inactive)
same,viability,"[11]; at 0.00488 µM, OCI-C5x cells, with rucaparib 10 µM, 100% = cells with rucaparib alone",112% (inactive)
same,viability,"[11]; at 0.00488 µM, OCI-C5x cells, without rucaparib",120% (inactive)
same,viability,"[11]; at 0.00488 µM, OCI-P5x cells, with rucaparib 20 µM, 100% = cells with rucaparib alone",108% (inactive)
same,viability,"[11]; at 0.00488 µM, OCI-P5x cells, without rucaparib",120% (inactive)
same,viability,"[11]; at 0.0195 µM, OCI-C5x cells, with rucaparib 10 µM, 100% = cells with rucaparib alone",108% (inactive)
same,viability,"[11]; at 0.0195 µM, OCI-C5x cells, without rucaparib",119% (inactive)
same,viability,"[11]; at 0.0195 µM, OCI-P5x cells, with rucaparib 20 µM, 100% = cells with rucaparib alone",113% (inactive)
same,viability,"[11]; at 0.0195 µM, OCI-P5x cells, without rucaparib",124% (inactive)
same,viability,"[11]; at 0.0781 µM, OCI-C5x cells, with rucaparib 10 µM, 100% = cells with rucaparib alone",106% (inactive)
same,viability,"[11]; at 0.0781 µM, OCI-C5x cells, without rucaparib",106% (inactive)
same,viability,"[11]; at 0.0781 µM, OCI-P5x cells, with rucaparib 20 µM, 100% = cells with rucaparib alone",112% (inactive)
same,viability,"[11]; at 0.0781 µM, OCI-P5x cells, without rucaparib",125% (inactive)
same,viability,"[11]; at 0.313 µM, OCI-C5x cells, with rucaparib 10 µM, 100% = cells with rucaparib alone",103% (inactive)
same,viability,"[11]; at 0.313 µM, OCI-C5x cells, without rucaparib",122% (inactive)
same,viability,"[11]; at 0.313 µM, OCI-P5x cells, with rucaparib 20 µM, 100% = cells with rucaparib alone",115% (inactive)
same,viability,"[11]; at 0.313 µM, OCI-P5x cells, without rucaparib",130% (inactive)
same,viability,"[11]; at 1.25 µM, OCI-C5x cells, with rucaparib 10 µM, 100% = cells with rucaparib alone",98% (active)
same,viability,"[11]; at 1.25 µM, OCI-C5x cells, without rucaparib",122% (inactive)
same,viability,"[11]; at 1.25 µM, OCI-P5x cells, with rucaparib 20 µM, 100% = cells with rucaparib alone",117% (inactive)
same,viability,"[11]; at 1.25 µM, OCI-P5x cells, without rucaparib",126% (inactive)
same,viability,"[11]; at 5 µM, OCI-C5x cells, with rucaparib 10 µM, 100% = cells with rucaparib alone",101% (inactive)
same,viability,"[11]; at 5 µM, OCI-C5x cells, without rucaparib",128% (inactive)
same,viability,"[11]; at 5 µM, OCI-P5x cells, with rucaparib 20 µM, 100% = cells with rucaparib alone",116% (inactive)
same,viability,"[11]; at 5 µM, OCI-P5x cells, without rucaparib",125% (inactive)
COc1ccc(-c2nc(N3CCOCC3)c3sc(CN(C)c4ncc(C(=O)NO)cn4)cc3n2)cn1,AC50,[1],23.5 nM (active)
same,AC50,[2],37.2 nM (active)
same,AC50,[3],13.2 nM (active)
same,AC50,[12],26.3 nM (active)
same,AC50,[5],14.8 nM (active)
same,AC50,[6],2.63 nM (active)
same,AC50,[7],6.62 nM (active)
same,IC50,[8],295 nM (active)
same,fold change,[9]; [20],1.02 (inactive)
same,fold change,[9]; [21],0.447
same,cell count,[9]; [22],1250
same,cell count,[9]; [23],1230
same,z-score,[10]; [24],-0.053 (inactive)
same,z-score,[10]; [25],-3.69
same,inhibition,"[13]; at 0.5 µM, stronger effect = higher value",-17.1% (inactive) and 84.7% (active)
same,inhibition,"[13]; measured here: combination with BGB IC20, at 0.005 µM",-19% and -26.8%
same,inhibition,"[13]; measured here: combination with BGB IC40, at 0.005 µM",-13.4% and -10.7%
same,inhibition,"[13]; measured here: combination with BGB IC40, at 0.05 µM",-8.69% and -6.92%
same,inhibition,"[13]; measured here: combination with cisplatin, at 0.5 µM, stronger effect = higher value",-32.9% and 119%
same,inhibition,"[13]; measured here: combination with cisplatin, at 5 µM, stronger effect = higher value",120% and 126%
same,inhibition,"[14]; BGB combo, at 5 µM",99.9% and 99.7%
same,inhibition,[14]; at 0.5 µM,98.9% (active) and 93.4% (active)
same,inhibition,"[14]; cisplatin combo, at 5 µM",99.9%
same,inhibition,"[14]; measured here: with BGB IC20 combination, at 0.5 µM",97.8% and 90.5%
same,inhibition,"[14]; measured here: with cisplatin IC20 combination, at 0.5 µM",99.5% and 96.1%
same,inhibition,"[14]; single agent, at 5 µM",99.9%
same,inhibition,"[15]; BGB IC20 combo, at 0.005 µM",85.9% and 87.2%
same,inhibition,"[15]; BGB IC40 combo, at 0.005 µM",93.2% and 94%
same,inhibition,"[15]; BGB IC40 combo, at 0.05 µM",101%
same,inhibition,[15]; at 0.5 µM,-8.74% (inactive) and -32% (inactive)
same,inhibition,"[15]; cisplatin combo, at 0.05 µM",101%
same,inhibition,"[15]; cisplatin combo, at 0.5 µM",10.9% and -33%
same,inhibition,"[15]; cisplatin combo, at 5 µM",21.2% and -18.3%
same,inhibition,"[15]; measured here: 5 uM single agent, at 5 µM",1.99% and 3.43%
same,inhibition,[16]; at 0.5 µM,99.5% (active) and 95.4% (active)
same,inhibition,"[16]; measured here: with BGB IC20, at 0.5 µM",99.5% and 93.3%
same,inhibition,"[16]; measured here: with BGB IC20, at 5 µM",99.8% and 99.9%
same,inhibition,"[16]; measured here: with cisplatin IC20, at 0.5 µM",99.9%
same,inhibition,"[16]; measured here: with cisplatin IC20, at 5 µM",100% and 99.9%
same,inhibition,"[16]; single agent, at 5 µM",99.9%
same,inhibition,[17]; at 0.5 µM,55.1% (inactive) and 39.3% (inactive)
same,inhibition,"[17]; measured here: BGB combination, at 0.5 µM",45.2% and 33.3%
same,inhibition,"[17]; measured here: BGB combination, at 5 µM",89.9% and 80.2%
same,inhibition,"[17]; measured here: cisplatin combination, at 0.5 µM",50.8% and 33.9%
same,inhibition,"[17]; measured here: cisplatin combination, at 5 µM",91.2% and 86.1%
same,inhibition,[18]; at 0.5 µM,84.3% (active) and 90.7% (active)
same,inhibition,"[18]; cisplatin combination, at 0.5 µM",99.6% and 101%
same,inhibition,"[18]; cisplatin combination, at 5 µM",102% and 106%
same,inhibition,"[18]; measured here: BGB IC40 combination 0.05 uM, at 0.05 µM",55.4% and 3.88%
same,inhibition,"[18]; single agent, at 5 µM",109% and 106%
same,inhibition,[19]; at 0.5 µM,90.3% (active) and 89.8% (active)
same,inhibition,"[19]; cisplatin combo, at 5 µM",97.3% and 101%
same,inhibition,"[19]; measured here: BGB IC40 combination, at 0.05 µM",42.1% and 41.3%
same,inhibition,"[19]; measured here: combination with cisplatin, at 0.5 µM",91.8% and 91.3%
same,inhibition,"[19]; single agent, at 5 µM",98.7% and 99.3%
